Test results published in PubChem BioAssay AID743320 (Broad Institute, 2014).
Measured potencies and affinities stand elsewhere. Activity calls are given as the source filed them.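 How the source made its calls: active means signal drop whose fitted half-maximal potency is at most twice the top valid dose tested; inconclusive means flat curve inhibiting 30 to 70 percent, or a poor fit; inactive means the rest.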

Target: Endoplasmic reticulum aminopeptidase 2 (Homo sapiens) (UniProt Q6P179)
Assay: inhibition of ERAP2 arginine-AMC cleavage – biochemical, fluorescence plate reader, cherry-picked, set 2, selectivity assay for selective ERAP1 modulator project, dose response (AID 743320)
Settings: recombinant ERAP2, Arg-AMC fluorescence, 1 h; series mostly up to 11 µM; activity change, negative = inhibition: at the top concentration

Endoplasmic reticulum aminopeptidase 2 (Homo sapiens), sequence (Q6P179 whole entry, looked up): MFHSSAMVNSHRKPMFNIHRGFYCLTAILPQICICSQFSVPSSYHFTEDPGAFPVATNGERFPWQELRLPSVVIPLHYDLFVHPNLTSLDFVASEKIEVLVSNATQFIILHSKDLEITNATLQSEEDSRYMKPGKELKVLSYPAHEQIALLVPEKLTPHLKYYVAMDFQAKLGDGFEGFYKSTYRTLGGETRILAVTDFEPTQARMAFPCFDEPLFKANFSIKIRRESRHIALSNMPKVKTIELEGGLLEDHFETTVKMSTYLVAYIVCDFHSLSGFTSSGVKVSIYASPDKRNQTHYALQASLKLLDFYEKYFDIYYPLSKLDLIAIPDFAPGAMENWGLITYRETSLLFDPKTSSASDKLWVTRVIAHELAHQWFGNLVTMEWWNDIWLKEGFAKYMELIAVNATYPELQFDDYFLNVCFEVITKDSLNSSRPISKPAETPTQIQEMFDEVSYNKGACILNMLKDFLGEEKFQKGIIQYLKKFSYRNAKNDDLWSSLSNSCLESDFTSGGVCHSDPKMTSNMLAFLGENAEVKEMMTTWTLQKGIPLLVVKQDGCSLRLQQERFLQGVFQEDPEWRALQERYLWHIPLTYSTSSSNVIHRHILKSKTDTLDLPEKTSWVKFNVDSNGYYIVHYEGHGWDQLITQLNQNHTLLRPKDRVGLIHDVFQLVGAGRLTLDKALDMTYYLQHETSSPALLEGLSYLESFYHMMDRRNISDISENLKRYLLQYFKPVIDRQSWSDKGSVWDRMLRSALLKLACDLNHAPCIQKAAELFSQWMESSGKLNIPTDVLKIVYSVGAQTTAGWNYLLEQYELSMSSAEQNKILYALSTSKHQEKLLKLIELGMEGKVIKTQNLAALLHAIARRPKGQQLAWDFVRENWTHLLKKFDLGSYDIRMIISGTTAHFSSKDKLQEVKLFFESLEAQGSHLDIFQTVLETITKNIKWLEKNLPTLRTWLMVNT

Activity change, negative = inhibition, inactive:
NC(=NCCc1c[nH]c2ccccc12)NS(=O)(=O)c1cc(F)ccc1F 9.24%
COc1ccc(CN(C)C[C@H]2OCCCC[C@@H](C)Oc3ccc(NS(=O)(=O)c4cccs4)cc3C(=O)N([C@@H](C)CO)C[C@@H]2C)cc1 10.1%
O=C(Nc1ccc(C(F)(F)F)cc1)N1[C@@H]2CNC[C@H]1C2c1ccc(-c2ccncc2)cc1 (stereo not given in full) 1.51%
Cc1noc(C)c1NC(=O)Nc1ccc2c(c1)C(=O)N([C@H](C)CO)C[C@@H](C)[C@@H](CN(C)Cc1ccc(C(F)(F)F)cc1)OCCCC[C@@H](C)O2 -2.75%
C[C@H]1CN([C@@H](C)CO)C(=O)c2cccc(NC(=O)Nc3ccc4c(c3)OCO4)c2O[C@@H]1CN(C)CC1CC1 12.8%
Cc1noc(C)c1S(=O)(=O)Nc1ccc2c(c1)C(=O)N([C@H](C)CO)C[C@H](C)[C@H](CN(C)Cc1ccc3c(c1)OCO3)OCCCC[C@@H](C)O2 11.2% [at 10 µM]
C[C@@H]1CCCCO[C@@H](CN(C)CC2CCCCC2)[C@H](C)CN([C@@H](C)CO)C(=O)c2cc(NC(=O)Nc3ccccc3)ccc2O1 12.1%
C[C@H](CO)N1C[C@H](C)[C@H](CN(C)CC2CCCCC2)Oc2c(NC(=O)Nc3ccc4c(c3)OCO4)cccc2C1=O -0.254%
O=C(C[C@H]1CC[C@@H]2[C@H](COC[C@@H](O)CN2C(=O)Nc2cccc(Cl)c2)O1)N1CCCCC1 32.4%
C[C@H](CO)N1C[C@H](C)[C@H](CN(C)Cc2ccc(C(=O)O)cc2)Oc2c(NC(=O)Nc3ccccc3)cccc2C1=O 22.8%
Cc1ccc(-c2cc(C(=O)N3CCCC3)c3ccccc3n2)s1 133%
Cc1noc(C)c1NC(=O)N(C)C[C@@H]1Oc2c(NC(=O)Nc3ccc(F)cc3)cccc2C(=O)N([C@H](C)CO)C[C@@H]1C 18.4%
C[C@@H]1CCCCO[C@H](CN(C)Cc2ccc(C(=O)O)cc2)[C@H](C)CN([C@@H](C)CO)C(=O)c2cc(NC(=O)Nc3ccc(C(F)(F)F)cc3)ccc2O1 11.3%
Cc1noc(C)c1S(=O)(=O)Nc1ccc2c(c1)C(=O)N([C@H](C)CO)C[C@@H](C)[C@@H](CN(C)CC1CCCCC1)OCCCC[C@@H](C)O2 1.44%
N#Cc1c(N)n(CCNC(=O)c2ccccc2)c2nc3ccccc3nc12 438%
COc1ccc(C(=O)O)cc1S(=O)(=O)Nc1cc(C(F)(F)F)ccc1N1CCCCC1 8.35%
COc1ccc(CN(C)C[C@@H]2OCCCC[C@@H](C)Oc3ccc(NS(=O)(=O)c4c(C)noc4C)cc3C(=O)N([C@@H](C)CO)C[C@@H]2C)cc1 -1%
C[C@@H]1CCCCO[C@@H](CN(C)Cc2ccc(C(=O)O)cc2)[C@@H](C)CN([C@H](C)CO)C(=O)c2cc(NC(=O)Nc3cccc4ccccc34)ccc2O1 5.34%
C[C@@H]1CCCCO[C@@H](CN(C)C(=O)CCC(F)(F)F)[C@@H](C)CN([C@@H](C)CO)C(=O)c2cc(NS(=O)(=O)c3ccccc3)ccc2O1 14.4% [at 2.6 µM]
C[C@@H]1CCCCO[C@@H](CN(C)C(=O)CCC(F)(F)F)[C@@H](C)CN([C@@H](C)CO)C(=O)c2cc(NS(=O)(=O)c3ccc(Cl)cc3)ccc2O1 127% [at 10 µM]
C[C@@H]1CCCCO[C@@H](CN(C)Cc2ccc3c(c2)OCO3)[C@@H](C)CN([C@@H](C)CO)C(=O)c2cc(NS(=O)(=O)c3ccccc3)ccc2O1 12.7% [at 5.6 µM]
C[C@H](CO)N1C[C@H](C)[C@H](CN(C)CC2CCCCC2)Oc2c(NC(=O)Nc3ccc(C(F)(F)F)cc3)cccc2C1=O 11.4%
COc1ccc(NC(=O)Nc2cccc3c2O[C@H](CN(C)Cc2ccc(C(=O)O)cc2)[C@H](C)CN([C@H](C)CO)C3=O)cc1 15.1%
CC(=O)N1CCN(C(=O)C2(NC(=O)Nc3ccc(C)cc3)CCCCC2)CC1 2.05%
COc1ccc(NC(=O)Nc2ccc3c(c2)C(=O)N([C@H](C)CO)C[C@@H](C)[C@@H](CN(C)Cc2ccc(C(=O)O)cc2)OCCCC[C@@H](C)O3)cc1 2.96%
C[C@@H]1CN([C@H](C)CO)C(=O)c2cc(NC(=O)Nc3ccc(F)cc3)ccc2O[C@H]1CN(C)Cc1ccc(C(=O)O)cc1 1.24%
Cc1noc(C)c1NC(=O)N(C)C[C@@H]1Oc2c(NC(=O)Nc3ccccc3)cccc2C(=O)N([C@H](C)CO)C[C@@H]1C 10.6%
CCCN(C)C[C@@H]1OCCCC[C@@H](C)Oc2ccc(NS(=O)(=O)c3ccc(OC)cc3)cc2C(=O)N([C@H](C)CO)C[C@@H]1C 15.1% [at 8 µM]
COc1cc2cc(C(=O)N3CCN(Cc4ccc5c(c4)OCO5)CC3)c(=O)oc2cc1OC 139% [at 5.6 µM]
C[C@@H]1CCCCO[C@@H](CN(C)Cc2ccc(C(=O)O)cc2)[C@H](C)CN([C@@H](C)CO)C(=O)c2cc(NS(=O)(=O)c3ccc(Cl)cc3)ccc2O1 24.2%
